The whole screen tested about 200,000 compounds, of which about 3,000 (1.5%) were called active. Many of the other results were omitted from the sample, so actives are more common in it than they were. A number with no mark means an inactive call.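 Rule for the calls: active = inhibition above about 50% when tested at 10 µM (limit read from the data); inactive = the rest.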
Each molecule was assayed against Luciferin 4-monooxygenase (Photinus pyralis) (UniProt P08659) (assay: inhibition of purified FLuc reporter enzyme – biochemical, luminescence, ATPLite, artefact control for luciferase-based inhibitor screens, primary screen (AID 1006)). Conditions: ATPLite firefly luciferase biochemical luminescence, 10 min; at 10 µM; active compounds read high.
Sequence of Luciferin 4-monooxygenase (Photinus pyralis) (P08659 whole entry, looked up): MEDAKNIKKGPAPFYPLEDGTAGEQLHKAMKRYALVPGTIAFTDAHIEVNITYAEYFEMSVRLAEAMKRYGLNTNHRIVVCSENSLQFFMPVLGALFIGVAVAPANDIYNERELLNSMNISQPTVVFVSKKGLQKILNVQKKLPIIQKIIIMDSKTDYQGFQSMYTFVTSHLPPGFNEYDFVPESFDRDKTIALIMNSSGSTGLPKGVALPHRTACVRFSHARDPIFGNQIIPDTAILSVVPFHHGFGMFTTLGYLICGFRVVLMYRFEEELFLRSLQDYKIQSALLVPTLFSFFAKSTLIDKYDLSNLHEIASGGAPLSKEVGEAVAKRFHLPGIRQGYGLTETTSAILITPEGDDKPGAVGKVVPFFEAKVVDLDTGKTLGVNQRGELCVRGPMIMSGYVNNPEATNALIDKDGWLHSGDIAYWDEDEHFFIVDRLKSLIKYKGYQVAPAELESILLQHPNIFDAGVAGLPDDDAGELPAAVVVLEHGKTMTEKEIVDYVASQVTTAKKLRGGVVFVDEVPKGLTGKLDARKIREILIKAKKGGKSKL

| Structure (SMILES) | inhibition |
| --- | --- |
| CC(=O)Nc1ccccc1NC(=O)c1cc(C)cc(C)c1 | -8.5% |
| COc1ccccc1/C=C/C1=NC(=C\N(C)C)/C(=O)O1 | 0.6% |
| C=CCn1c(C)cc(C(=O)CN2C(=O)c3ccccc3C2=O)c1C | 57.4% (active) |
| Cc1cc(C(=O)COC(=O)CCCN2C(=O)c3ccccc3C2=O)c(C)n1C | 8.4% |
| Cc1cc2ccccn2c1C(=O)c1cccc(S(=O)(=O)N2CCOCC2)c1 | 4.2% |
| COc1cccc(-c2nc(S(=O)(=O)c3ccccc3)c(N3CCOCC3)o2)c1 | -0.7% |
| Cn1c(=NC(=O)c2ccco2)sc2cccc(F)c21 | 59.7% (active) |
| N#CC1(C#N)C(C(=O)C23CC4CC(CC(C4)C2)C3)C12CCOCC2 (configuration not stated) | -9.2% |
| COc1ccc(C2=Nc3cc(C)ccc3OC2)cc1 | 77.4% (active) |
| c1ccc(Nc2nc(N3CCOCC3)c3ccccc3n2)cc1 | 2% |
| O=C1N=C(N2CCCC2)S/C1=C\c1cccc(Br)c1 | -4.4% |
| CCS(=O)(=O)c1ccc(C(=O)NC)c(Cl)c1Cl | -3.5% |
| CC(NC(=S)NC1CCCCC1)C(c1ccccc1)N1CCOCC1 (configuration not stated) | -6% |
| CCOc1cc(NC(=O)c2ccccn2)c(OCC)cc1NC(=O)c1ccc(OC)cc1 | -2.9% |
| CCc1nnc(NC(=O)c2cccs2)s1 | 6.9% |
| CCC1C/C(=C/c2cccs2)C(=O)/C(=C/c2cccs2)C1 (configuration not stated) | -5.8% |
| Cc1cc(/C=C2/C(=N)N3C(=NC2=O)SN=C3S(C)(=O)=O)c(C)n1-c1ccccc1 | 89.9% (active) |
| CSCc1ccc(C(=O)Nc2cc(C)cc(C)c2)cc1 | 77.9% (active) |
| CCN(c1ccccc1)S(=O)(=O)c1ccc2[nH]c(=O)[nH]c2c1 | -6% |
| C/C(N)=C(/C#N)C(=O)COC(=O)c1cc(-c2ccc(C)cc2)nc2ccccc12 | 12.9% |
| Cn1c(-c2ccccc2)c[n+]2c1CCCCC2 | -4.6% |
| C/C(=N\OC(=O)c1ccccc1)c1c(C)nc2cc(C)ccn12 | -3.4% |
| O=c1oc2ccccc2cc1-c1cn(-c2ccccc2)c(=S)[nH]1 | 90.1% (active) |
| N#C/C(=C(\O)C(F)(F)F)c1nnc2n1CCCCC2 | -6.2% |
| CC(C)=CCN1CCN(Cc2ccc(Oc3ncccn3)cc2)CC1CCO (configuration not stated) | -0.1% |
| CCCCC(NC(=O)c1cccc(Br)c1)C(=O)O (configuration not stated) | 0.5% |
| Fc1ccccc1Cc1ccc(Cl)nn1 | -5.5% |

Source: PubChem BioAssay AID1006 (Sanford-Burnham Center for Chemical Genomics, 2008)
